Pf growth 48h: inhibits P. falciparum growth in the first generation, 48 h; P. falciparum luciferase growth in erythrocytes, 48 h; Potency, µM (titrated, usually from 28.7 µM), most hits filed as inhibitors; 310,000 tested, 5.9% active
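A one-generation exposure of luciferase-tagged malaria parasites in RPMI 1640/Albumax erythrocyte culture, 37 C and 5% CO2. Inhibition is inferred from decreased luminescence after adding detection reagent.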
AmpC detergent: AmpC beta-lactamase inhibition with detergent present; Potency, µM (series often up to 114 µM), hits mostly inhibitors; P00811; AID 485294; 370,000 tested, 0.041% active; AmpC hydrolysis of nitrocefin, absorbance 480 nm, 0.01% Triton; also: nearly all actives have a fitted effect of over 25% in size
Target sequence (P00811 whole entry, looked up): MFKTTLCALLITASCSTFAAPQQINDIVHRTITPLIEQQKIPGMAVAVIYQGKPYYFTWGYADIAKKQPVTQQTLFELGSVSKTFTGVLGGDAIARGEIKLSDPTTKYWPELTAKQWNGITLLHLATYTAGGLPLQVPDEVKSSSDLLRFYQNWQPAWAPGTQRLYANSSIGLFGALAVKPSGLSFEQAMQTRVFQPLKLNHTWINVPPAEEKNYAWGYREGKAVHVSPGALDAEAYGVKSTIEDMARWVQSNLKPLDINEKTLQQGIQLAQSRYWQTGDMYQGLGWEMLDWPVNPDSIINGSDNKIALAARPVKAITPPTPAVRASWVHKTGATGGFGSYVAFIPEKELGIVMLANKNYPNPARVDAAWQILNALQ
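AmpC (5.3 nM in the dispensed reagent) in 20 mM phosphate pH 7.0 with 0.01% (detergent screen) or 0.0001% Triton X-100 was preincubated with compounds for 15 min at room temperature. Nitrocefin was then added from an 800 uM solution, and hydrolysis was followed at 480 nm.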
Pf growth 96h: inhibits malaria parasite growth, 96 h; Potency, µM (doses to about 28.7 µM), usual class: inhibitors; P. falciparum luciferase reporter growth, 96 h; AID 504834; 320,000 tested, 6.9% active
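Delayed-death screen, second-generation endpoint: infected erythrocytes, 2% hematocrit, 0.05% parasitemia final; 96 hours at 37 C, 5% CO2; luciferase detection reagent; luminescence decrease equals reduced growth.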
HCV inhibitor: HCV inhibition | Huh7.5.1 HCVcc-Cre infection, luciferase reporter, 44 h | AID 651820 | 340,000 tested, 3.4% active | Potency, µM (series often up to 41.8 µM), most hits filed as inhibitors
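Whole-lifecycle infectious HCVcc-Cre system; cells 1,000/well, compound then virus (~0.5 moi) added 4 h after plating, 44 h culture. Luciferase read 15 sec following 15 min substrate incubation, room temp.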
AMA1-RON2 inh: inhibitors of Plasmodium falciparum AMA1-RON2 interaction; AID 720542; 360,000 tested, 0.2% active; Potency, µM (highest dose often 58.2 µM), most hits filed as inhibitors; AlphaScreen AMA1-biotinylated RON2 peptide binding; also: nearly all actives have a fitted effect of over 45% in size
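AMA1 (3D7) with his tag at 25 nM final met compounds first, then biotinylated RON2 peptide at 25 nM; detection used donor plus acceptor beads, 10 µg/mL apiece, read by AlphaScreen after 30 min at room temperature.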
AmpC inh no detg: blocks E. coli AmpC beta-lactamase in detergent-free assay; P00811; AID 485341; Potency, µM (doses to about 57.1 µM), actives largely listed as inhibitors; AmpC nitrocefin hydrolysis, absorbance 480 nm, 0.0001% Triton; 330,000 tested, 0.52% active; also: nearly all actives have a fitted effect of over 20% in size
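20 mM phosphate pH 7.0 + 0.01% (detergent screen) or 0.0001% Triton X-100; 5.3 nM AmpC reagent; cpd preinc 15 min RT; nitrocefin (800 uM stock) to start; A480 q20 s × 4 min; Activity was normalised to no-enzyme and no-compound control wells.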
A number is an active result; - = inactive; ? = inconclusive; . = no result given; [ ] = dose if it differs, or a comment. Shown are actives, neighbours in structure and some others; about 11% of the full set was active somewhere. Calls follow the shape of the dose curve; as a rule, active = well fitted curve in the direction sought with a large enough effect; inconclusive = small, poorly fitted or top-dose-only effect, or another doubt; inactive = no such curve, though single readings can be large; an effect the other way counts as inactive or inconclusive.

SMILES | Pf growth 48h | AmpC detergent | Pf growth 96h | HCV inhibitor | AMA1-RON2 inh | AmpC inh no detg
CN(c1ccccc1)S(=O)(=O)c1cccc(NC(=O)CN2CCc3ccccc3C2)c1 | - | - | 10µM | - | - | -
O=C(OCC(=O)N1CCCc2ccccc21)c1cnc(Cl)c(Cl)c1 | - | - | - | 5µM | - | -
CCOc1ccc(N(CC(=O)Nc2ccc(C)cc2)S(=O)(=O)c2c(C)noc2C)cc1 | . | ? | - | - | - | -
COc1ccc(CC(=O)Nc2ccc(-c3cn4cccc(C)c4n3)cc2)cc1OC | - | - | . | 10µM | - | -
CCn1c(C(=O)NCCc2ccc(S(N)(=O)=O)cc2)cc2sc(Cl)cc21 | . | - | . | . | . | .
CC(C)CN(CCCNC(=O)CN1C(=O)COc2ccc(S(=O)(=O)N3CCCCCC3)cc21)CC(C)C | ? | - | ? | - | - | -
CC(=O)Nc1ccc(N2CCC(C)CC2)c([N+](=O)[O-])c1 | - | - | - | - | - | -
CCOC(=O)c1cc(-c2ccncc2)nc2c1c(C)nn2C | . | - | 3.3µM | ? | - | -
CCOc1ccccc1C(=O)Nc1cccc2cccnc12 | ? | - | ? | 11µM | - | -
CCC(=O)NC(c1ccc(OC)cc1)c1cc(Cl)c2cccnc2c1O (centres undefined) | - | - | - | 2.51µM | - | -
Cc1ccccc1C(=O)N1CCN(c2ccc(NC(=O)CSc3ccc(Cl)cc3)cc2)CC1 | ? | - | ? | 11.2µM | - | -
CC(=O)c1cccc(NS(=O)(=O)c2ccc(NC(=O)N3CCCCC3)cc2)c1 | - | - | 10µM | ? | - | -
Cc1sc2cc(-c3cccc([N+](=O)[O-])c3)c(-c3cccc([N+](=O)[O-])c3)c[n+]2c1C | 0.93µM | - | 0.83µM | - | - | -
Cc1cc(C)cc(NC(=O)CN(c2cc(C(F)(F)F)ccc2Cl)S(=O)(=O)c2ccccc2)c1 | . | - | . | . | . | .
CCOc1ccccc1CNC(=O)C1CCN(C(=O)N2CCOc3ccc(Cl)cc32)CC1 | . | - | . | . | . | .
O=C(Nc1ccc(S(=O)(=O)Nc2nccs2)cc1)c1nn(-c2ccc(F)cc2)ccc1=O | ? | - | ? | - | - | 10µM
COc1cccc(Cc2nc3ccccc3nc2SCC(=O)Nc2ccccc2F)c1 | . | - | . | . | . | .
COc1ccc(S(=O)(=O)N2CCCc3ccccc32)cc1[N+](=O)[O-] | -[0.00184 µM] | - | - | - | - | -
Nc1ccc(-n2nnnc2CN2CCOCC2)cc1 | - | - | ? | - | - | -
Cc1cccc(-c2sc(Nc3ccccc3)n[n+]2-c2ccc(F)cc2)c1 | - | ? | ? | - | - | -
O=C(Nc1cccc(-n2cnnn2)c1)C1CCCN(Cc2cccc(C(F)(F)F)c2)C1 (centres undefined) | 15µM | - | - | ? | - | -
CC(C)CC(COCc1cccc(Cl)c1)N1CCN(C(=O)c2cccc(C(F)(F)F)c2)CCC1=O (centres undefined) | ? | - | 10µM | -[8.37 µM] | - | -
c1ccc(-c2csc3ncnc(NCc4ccccn4)c23)cc1 | ? | - | ? | 10µM | - | -
COc1ccccc1N1CCN(C(CNS(=O)(=O)c2cc(F)ccc2F)c2cccnc2)CC1 (centres undefined) | ? | ? | ? | -[0.335 µM] | - | -
Cc1ccc(-n2nc(CO)c(C(=O)NCc3ccccn3)n2)cc1 | . | - | . | . | . | .
SMILES | Pf growth 48h | AmpC detergent | Pf growth 96h | HCV inhibitor | AMA1-RON2 inh | AmpC inh no detg
Fc1ccc(-c2nnn(Cc3ccccc3Cl)n2)cc1 | - | - | - | 2µM | - | -
COc1ccc(NC(=O)c2cc(S(=O)(=O)N3CCCCC3)c[nH]2)c(OC)c1 | - | - | - | - | - | -
C=CCNC(=S)N/N=C/c1ccc(C)c([N+](=O)[O-])c1 | - | - | - | - | - | -
Cc1ccc(S(=O)(=O)N(CC(=O)N2CCCCCC2)c2ccccc2)cc1 | . | - | ? | - | - | -
CCOC(=O)c1ccc(-[n+]2c(-c3ccccc3)cc(-c3ccccc3)cc2-c2ccccc2)cc1 | 2.94µM | - | 1.17µM | 0.631µM | - | -
O=C(Nc1ccc(F)cc1)c1cccc(N2CCCS2(=O)=O)c1 | . | - | . | . | . | .
O=C(O)c1ccc(N=Nc2c(O)[nH]c3ccc(Br)cc23)cc1 | ? | - | 5.2µM | - | - | -
Cc1ccc(OCCOC(=O)Nc2ccccc2)cc1 | - | - | - | - | -[2.32 µM] | -
COc1cc2ccccc2cc1C(=O)N1CCCC(C(F)(F)F)C1 (centres undefined) | 0.52µM | - | 0.47µM | - | -[11.6 µM] | -
Clc1ccc(CNc2nc(CN3CCOCC3)nc3scc(-c4ccccc4)c23)cc1 | ? | - | 3.7µM | ? | ? | -
O=Cc1c(N2CCN(CCO)CC2)nc2ccccn2c1=O | - | - | 10.4µM | - | - | -
COc1ccc(N2CCN(CC(=O)Nc3ccccc3C(=O)NCc3ccccc3)CC2)cc1 | 13.1µM | - | ? | ? | - | -
Cc1ccc(-n2c(SCCC(C)C)nc3sc4c(c3c2=O)CC(C)(C)OC4)cc1 | . | - | . | . | . | .
CCCS(=O)(=O)c1nc(S(=O)(=O)c2ccc(C)cc2)c(N2CC(C)OC(C)C2)s1 (centres undefined) | ? | - | - | ? | - | -
CCCn1c(CCC(=O)Nc2cc(OC)cc(OC)c2)nc2cccnc21 | . | - | . | . | . | .
O=[N+]([O-])c1ccc(-c2csc(Nc3ccccc3)[n+]2Cc2ccccc2)cc1 | 5.2µM | - | ? | - | ? | -
CCN(Cc1ccccc1)C(=O)c1ccc(CNS(=O)(=O)c2ccc(C)cc2)cc1 | ? | - | - | - | - | -
Cc1ccccc1-n1c(=O)cc(N2CCc3ccccc3C2)[nH]c1=O | - | - | - | - | - | -
CC(C)c1ccc(CNc2n[nH]c(-c3ccco3)n2)cc1 | . | - | . | . | . | .

Assay outcomes deposited in PubChem by National Center for Advancing Translational Sciences (NCATS).
